S1P2 antag = human S1P2 receptor antagonists, primary screen, cell-based. Sphingosine 1-phosphate receptor 2 (Homo sapiens), O95136. cell-based S1P2 antagonist assay, inhibition at 5 uM. inhibition, % at 5 µM. 97,000 compounds, 0.21% hits. AID 736, 2007; in the data active means inhibition above about 45%;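 further: CRE beta-lactamase reporter cells expressing human S1P2 stimulated with S1P; 0% = agonist at EC80 alone and 100% = agonist plus reference antagonist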
Target sequence (O95136 whole entry, looked up): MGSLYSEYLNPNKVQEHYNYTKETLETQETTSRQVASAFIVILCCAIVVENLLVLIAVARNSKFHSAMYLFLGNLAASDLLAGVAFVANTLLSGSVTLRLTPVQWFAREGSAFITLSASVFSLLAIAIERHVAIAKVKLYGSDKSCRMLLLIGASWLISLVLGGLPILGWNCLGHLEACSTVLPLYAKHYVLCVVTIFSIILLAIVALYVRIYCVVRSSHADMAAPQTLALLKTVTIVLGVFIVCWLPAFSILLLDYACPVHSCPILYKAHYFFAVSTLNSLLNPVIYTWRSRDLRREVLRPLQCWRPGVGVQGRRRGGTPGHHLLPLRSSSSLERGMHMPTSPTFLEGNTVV
PTPN22 act = LYP phosphatase activators, primary screen, biochemical, DiFMUP fluorescence, 2 µM; Tyrosine-protein phosphatase non-receptor type 22 (Homo sapiens), Q9Y2R2; recombinant LYP; 0 = plate median, 100 = signal doubled; activation, % at 2 µM; 96,000 compounds, 0.11% hits;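 active means activation at 2 µM above a set limit, the mean plus 5 SD, cut at about 37% in these data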
S1P2 ag = S1P2 receptor agonists, primary screen, cell-based. Sphingosine 1-phosphate receptor 2 (Homo sapiens), O95136. S1P2-expressing cell line, agonist reporter read-out. activation, % at 4.5 µM. 97,000 compounds, 0.46% hits. AID 729, 2007; in the data active means activation above about 16%;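 further: 0% = vehicle low control and 100% = maximal reference agonist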
PTPN22 inh 2 = PTPN22 phosphatase inhibitors, primary screen, biochemical, DiFMUP fluorescence, 2 µM. inhibition, % at 2 µM. recombinant LYP catalytic domain. AID 640, 2007. 96,000 compounds, 0.21% hits;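 active means inhibition at 2 µM at or above a set limit, the screen mean plus 3 SD, cut at about 24% in these data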;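 further: 0% = DMSO with enzyme and 100% = enzyme fully blocked by orthovanadate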
GALR2 ag = GALR2 receptor agonists, primary screen, cell-based; 140,000 compounds, 0.48% hits; activation, % (no concentration beside the values); Galanin receptor type 2 (Homo sapiens), O43603; AID 803, 2007; GALR2-expressing cells, agonist activation read-out; in the data active means activation above about 5%, passing the limit was not always enough;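 further: 0% = vehicle buffer wells and 100% = reference agonist at full effect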
GALR2 antag = GALR2 antagonists in receptor-expressing cells, primary screen | antagonist mode | AID 828, 2007 | inhibition, % at 4 µM | Galanin receptor type 2 (Homo sapiens), O43603 | 140,000 compounds, 0.39% hits; in the data active means inhibition above about 27%;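 further: cells stimulated with galanin 1-16 at roughly its EC80; 0% = agonist challenge control and 100% = basal control without agonist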
GALR2 ag confirm = GALR2 agonists, retest of hits, confirmation, cell-based; GALR2-expressing cells, agonist activation; shares compounds with GALR2 ag; 460 compounds, 10% hits; activation, % at 5.6 µM; AID 864, 2007; in the data active means activation above about 8.4%;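 further: 0% = buffer-only vehicle wells and 100% = full reference agonist response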
BLA act counter = activators of NFAT-driven beta-lactamase reporter, confirmation, counter-screen for GALR2 agonist project, CHO NFAT-bla cells, FRET readout | shares compounds with GALR2 ag | beta-lactamase FRET activation | activation, % at 5.6 µM | 460 compounds, 10% hits | AID 865, 2007;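 active means activation above the screen-wide mean activation plus 3 SD, cut at about 8% in these data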;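 further: 0% = DMSO with PBS wells and 100% = thapsigargin positive control wells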
Active calls of the source: *; / = no result given. A selection: hits, their analogues and other compounds. The true share with any hit is near 1.3%.

SMILES	S1P2 antag	PTPN22 act	S1P2 ag	PTPN22 inh 2	GALR2 ag	GALR2 antag	others
Clc1cccc(Cl)c1C1N2CCCN12 (stereo not drawn)	-18.3	-1.1	-1.6	3.2	-0.2	0.7
Cc1ccccc1-n1c(C)nc2sccc2c1=O	-7.4	-1.8	-5.9	3.9	-2.4	-4.0
CC1=CC(=C2C(=O)NC(=S)NC2=O)C=C(C(F)(F)F)N1C	-18.0	20.3	-4.9	-20.4	-0.3	7.7
COCCCn1c(N)c(C(=O)NCCC(C)C)c2nc3ccccc3nc21	-31.0	2.5	28.6*	-4.0	33.1*	-14.9
Nc1c(C(=O)NCc2ccco2)c2nc3ccccc3nc2n1Cc1ccc(F)cc1	-50.6	-12.8	48.0*	13.4	27.8*	-17.8
CCCCCn1c(N)c(C(=O)NCCN2CCOCC2)c2nc3ccccc3nc21	-12.8	5.0	16.4*	-4.9	5.7	-11.1
CCN(CC)CCNC(=O)c1c(O)c2ccccc2n(Cc2ccccc2)c1=O	13.8	-1.3	-0.7	5.3	-1.8	2.4
CCN(c1ccc(C(O)(C(=O)OC)C(F)(F)F)cc1)S(=O)(=O)c1ccccc1 (stereo not drawn)	/	/	/	/	16.3*	7.4	GALR2 ag confirm=-0.3;BLA act counter=-1.0
Nc1c(C(=O)NCCCc2ccccc2)c2nc3ccccc3nc2n1Cc1cccs1	-62.6	-12.8	83.7*	13.8	32.1*	-2.9
CCCCCCn1c(N)c(C(=O)NCCN2CCOCC2)c2nc3ccccc3nc21	-27.3	-11.1	29.5*	10.1	20.4*	-5.9
CN(C)CCc1nc2ccccc2c(=O)n1-c1ccccc1	-12.2	-9.8	4.1	5.9	31.5*	-15.2	GALR2 ag confirm=-0.9;BLA act counter=-1.4
O=c1c2cc([N+](=O)[O-])ccc2nc(CN2CCOCC2)n1-c1ccccc1F	21.7	-9.7	-3.5	9.1	-2.9	-4.9
COc1ccc(OCC(=O)Nc2ccc(Cl)cc2C(=O)c2ccccc2)cc1	-5.0	-5.2	-2.2	9.9	9.8	-13.8	GALR2 ag confirm=-0.6;BLA act counter=-3.4
CCCCNC(=O)c1c(N)n(Cc2ccc3c(c2)OCO3)c2nc3ccccc3nc12	-35.7	-10.2	38.0*	13.6	6.8*	-4.0
O=C1NC(=O)N(c2ccccc2)C(=O)/C1=C/c1ccc(Sc2ccccc2)o1	47.2*	-7.8	0.2	7.9	-1.5	-6.4
O=C(Cc1ccccc1)Oc1ccc(N2C(=O)CCC2=O)cc1	4.9	4.0	-1.9	-1.9	-0.1	-25.6
Nc1c(C(=O)NCc2ccco2)c2nc3ccccc3nc2n1CCN1CCOCC1	-30.1	-6.7	4.9	7.0	3.4	-21.2
O=C(Nc1ccc(Cl)cc1)Nc1nccs1	13.1	3.3	52.8*	-1.9	0.3	14.2
N#Cc1cc2c(nc1SCC(=O)Nc1cc(Cl)ccc1Cl)C1CCN2CC1	-46.8	5.5	13.9	-8.7	10.9	3.3	GALR2 ag confirm=1.2;BLA act counter=1.3
CCCCn1c(N)c(C(=O)NCc2cccs2)c2nc3ccccc3nc21	-2.6	-17.3	18.3*	20.7	35.6*	-10.9
Brc1ccc(C2N3CCCN23)cc1 (stereo not drawn)	/	/	/	/	0.1	3.1
CN1CCN(c2ccc(C(N)=O)cc2N)CC1	11.5	15.7	-5.3	-18.2	-1.5	-4.9
O=C(c1ccccc1)c1cn(CC(=O)N2CCOCC2)c2ccccc12	-14.2	-2.0	-4.8	-5.6	-1.5	-9.7
CC12CCCCC1=NC(c1ccc(Br)cc1)N2O (stereo not drawn)	/	/	/	/	-1.2	12.6
CCCNC(=O)c1c(N)n(CC2CCCO2)c2nc3ccccc3nc12 (stereo not drawn)	-14.3	-2.0	7.3	-0.1	7.8	6.6
SMILES	S1P2 antag	PTPN22 act	S1P2 ag	PTPN22 inh 2	GALR2 ag	GALR2 antag	others
O=C(CCCN1CCC2(CC1)C(=O)NCN2c1ccccc1)c1ccc(F)cc1	/	/	/	/	15.8*	10.2	GALR2 ag confirm=8.8*;BLA act counter=13.9*
CC(C)OCCCNC(=O)c1c(N)n(CC2CCCO2)c2nc3ccccc3nc12 (stereo not drawn)	-15.5	-7.8	18.1*	6.2	11.5*	-11.9
CCOC(=O)c1c(-n2c(C)cc(C=C3C(=O)NC(=S)NC3=O)c2C)sc2c1CCCC2	30.0	-24.3	-4.0	28.9*	-2.6	-4.5
CCCCCn1c(N)c(C(=O)NCc2cccs2)c2nc3ccccc3nc21	-13.5	-18.3	13.0	21.7	1.8	-0.4
CCN(CC)CCCNC(=O)c1c(O)c2ccccc2n(Cc2ccccc2)c1=O	-3.0	-21.7	-7.4	24.4*	-0.4	8.6
Nc1c(C(=O)NCc2ccco2)c2nc3ccccc3nc2n1Cc1ccccc1	/	/	/	/	5.1*	6.7
CCOC(=O)c1c(N)n(Cc2ccco2)c2nc3ccccc3nc12	-16.6	-3.6	1.1	2.1	1.7	14.8
CCCCn1c(NS(=O)(=O)c2ccc(C)cc2)c(C(=O)OCC)c2nc3ccccc3nc21	/	/	/	/	7.0*	-8.0
O=C1NC(=O)C2(Cc3c(nc4ccccn4c3=O)N3CCCCCC32)C(=O)N1Cc1ccccc1 (stereo not drawn)	21.4	-3.4	-11.6	3.5	-0.4	-5.4
COc1ccc(Cn2c(N)c(C(=O)NCc3ccco3)c3nc4ccccc4nc32)cc1	-9.3	-11.2	12.9	11.4	12.7*	-10.8	GALR2 ag confirm=8.6*;BLA act counter=15.8*
NP(=O)(OCC(F)(F)F)Oc1ccc(Cl)cc1 (stereo not drawn)	/	/	/	/	-0.3	2.5
OC12ONC(c3ccccn3)C1N1CCC2CC1 (stereo not drawn)	/	/	/	/	-0.8	23.0
CC(C)Cn1cc(C(=O)N2CCC3(CC2)OCCO3)c2c3ccccc3n(C)c2c1=O	18.0	-4.2	-5.8	3.1	-0.3	-2.4
Cc1cccn2c(=O)c3c(nc12)N1CCC(Cc2ccccc2)CC1C1(C3)C(=O)N(C)C(=O)N(C)C1=O (stereo not drawn)	4.3	-7.7	17.4*	5.2	1.9	-8.9
COc1cc(/C=C(/C)[N+](=O)[O-])ccc1OCc1ccccc1Cl	/	/	/	/	10.6*	3.9	GALR2 ag confirm=-0.5;BLA act counter=-9.0
CC1CCN2c3nc4ccccn4c(=O)c3CC3(C(=O)N(C)C(=O)N(C)C3=O)C2C1 (stereo not drawn)	-14.0	-7.2	-3.6	6.0	-1.5	-8.1
CC1=CC(=O)C2=C(C)CC(O)C3C(C)C(=O)OC3C12 (stereo not drawn)	5.0	6.0	-3.1	-6.6	-1.4	0.2
COc1ccc(CCNC(=O)c2c(N)n(CCN3CCOCC3)c3nc4ccccc4nc23)cc1OC	0.6	3.1	6.0	0.7	4.2	-12.0
CCN1/C(=C\C=C\C2=[N+](CC)c3ccccc3C2(C)C)C(C)(C)c2ccccc21	105.7*	5.7	-5.0	-3.2	2.5	-9.5

Screening data: PubChem, several laboratories
